“And” between values parts separate entries of the source, which are not always exact repeats. Identical values can stand only once. Out of some 5,500 compounds screened, about 2,000 (36%) were called active. Inconclusive results (about 18%) are left out. No stated cut-off is given here; in the data, active means normalized growth mostly below about 0.91 (no sharp cut-off); inconclusive means no clear call, values can overlap the other calls; inactive means mostly above about 0.92. The list shows a part of the results.
Assay: chemical genetic growth profiling, strain panel (AID 1159580);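 further: tested at 20 µM; growth read once vehicle control cultures reached saturation at 30 °C; 1 = growth at the plate median or of vehicle wells; lower values mean less growth of the strain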
Conditions: S. cerevisiae deletion strains, growth OD

Measured: normalized growth

CNC(C)(C)Cc1ccccc1
inactive: locus YAL013W, strain DEP1, hits give low values 1.01 | locus YAL021C, strain ccr4, hits give low values 0.997 | locus YAL026C, strain drs2, hits give low values 1.01 | locus YAL030W, strain snc1, hits give low values 1.01 | locus YBL061C, strain skt5, hits give low values 1.02 | locus YBR009C, strain hhf1, hits give low values 1.02 | locus YBR021W, strain FUR4, hits give low values 1.01 | locus YBR023C, strain chs3, hits give low values 1.02 | locus YBR171W, strain sec66, hits give low values 1.02 | locus YBR229C, strain ROT2, hits give low values 1.01 | locus YBR231C, strain swc5, hits give low values 1.02 | locus YBR279W, strain paf1, hits give low values 1.01 | locus YCL011C, strain gbp2, hits give low values 1.02 | locus YCL016C, strain dcc1, hits give low values 1.02 | locus YCL029C, strain bik1, hits give low values 1 | locus YCL061C, strain MRC1, hits give low values 1.01 | locus YCL069W, strain vba3, hits give low values 1.01 | locus YCR088W, strain abp1, hits give low values 1.01 | locus YDL005C, strain med2, hits give low values 1.02 | locus YDL035C, strain GPR1, hits give low values 1.02 | locus YDL040C, strain nat1, hits give low values 1.01 | locus YDL074C, strain BRE1, hits give low values 0.988 | locus YDL101C, strain DUN1, hits give low values 1.01 | locus YDL134C, strain PPH21, hits give low values 1.02 | locus YDL185W, strain tfp1, hits give low values 1.01 | locus YDL192W, strain arf1, hits give low values 1 | locus YDR001C, strain nth1, hits give low values 1 | locus YDR069C, strain doa4, hits give low values 1.02 | locus YDR101C, strain arx1, hits give low values 1.02 | locus YDR137W, strain rgp1, hits give low values 0.958 | locus YDR150W, strain NUM1, hits give low values 1 | locus YDR159W, strain sac3, hits give low values 1 | locus YDR162C, strain NBP2, hits give low values 1.02 | locus YDR195W, strain ref2 1.02 | locus YDR297W, strain sur2, hits give low values 1.02 | locus YDR318W, strain mcm21, hits give low values 1.02 | locus YDR334W, strain swr1, hits give low values 0.991 | locus YDR335W, strain msn5, hits give low values 1.01 | locus YDR388W, hits give low values 1.01 | locus YDR392W, strain spt3, hits give low values 1.01 | locus YDR502C, strain sam2, hits give low values 0.993 | locus YEL003W, strain gim4, hits give low values 1.01 | locus YEL037C, strain rad23, hits give low values 1.01 | locus YEL061C, strain CIN8 (second series), hits give low values 1 | locus YEL061C, strain CIN8, hits give low values 1 | locus YER015W, strain faa2, hits give low values 1.02 | locus YER016W, strain bim1, hits give low values 1.01 | locus YER110C, hits give low values 0.999 | locus YER111C, strain swi4, hits give low values 0.988 | locus YER155C, strain BEM2 (second series), hits give low values 0.996 | locus YER155C, strain BEM2, hits give low values 1.01 | locus YER167W, strain BCK2, hits give low values 1.03 | locus YFR010W, strain ubp6, hits give low values 1.02 | locus YGL078C, strain dbp3, hits give low values 0.998 | locus YGL086W, strain mad1, hits give low values 0.997 | locus YGL167C, strain pmr1, hits give low values 1.01 | locus YGL173C, strain kem1, hits give low values 1.02 | locus YGL227W, strain vid30, hits give low values 1.02 | locus YGL240W, strain doc1, hits give low values 1.02 | locus YGL248W, strain PDE1, hits give low values 0.996 | locus YGL253W, strain hxk2, hits give low values 1.03 | locus YGR078C, strain PAC10, hits give low values 0.994 | locus YGR135W, strain pre9, hits give low values 1.03 | locus YGR252W, strain gcn5, hits give low values 1 | locus YHR013C, strain ard1, hits give low values 1.04 | locus YHR027C, strain rpn1, hits give low values 1.02 | locus YHR030C, strain SLT2, hits give low values 1.01 and 1.04 | locus YHR079C, strain IRE1 (second series), hits give low values 1 | locus YHR079C, strain IRE1, hits give low values 1.04 | locus YHR094C, strain hxt1, hits give low values 1 | locus YHR129C, strain ARP1, hits give low values 1.01 | locus YHR142W, strain chs7, hits give low values 1.01 | locus YHR200W, strain rpn10, hits give low values 1.01 | locus YIL066C, strain RNR3, hits give low values 1 | locus YIL073C, strain SPO22, hits give low values 1.06 | locus YIL125W, strain kgd1, hits give low values 0.996 | locus YIR030C, strain dcg1, hits give low values 1.01 | locus YJL092W, strain hpr5, hits give low values 1.01 | locus YJL095W, strain BCK1 (second series), hits give low values 1.01 | locus YJL095W, strain BCK1, hits give low values 0.99 and 1.04 | locus YJL115W, strain asf1, hits give low values 1.01 | locus YJL129C, strain trk1, hits give low values 0.983 | locus YJL134W, strain LCB3, hits give low values 1.01 | locus YJL154C, strain vps35, hits give low values 1 | locus YJL164C, strain tpk1, hits give low values 1.02 | locus YJL166W, strain qcr8, hits give low values 1.02 | locus YJL168C, strain set2, hits give low values 1 | locus YJL187C, strain SWE1 (second series), hits give low values 0.986 | locus YJL187C, strain SWE1, hits give low values 1.02

Reference: PubChem BioAssay AID1159580 (chemical genetic matrix, 2015)
